# Source: PubChem BioAssay (NCATS)
# Results filed as inconclusive are left out. Where a call stands in place of a potency, no number is given. A number with no mark means an inactive call. Calls of active or inactive are those of the source. Calls follow the shape of the dose curve; as a rule, active = well fitted curve in the direction sought with a large enough effect; inconclusive = small, poorly fitted or top-dose-only effect, or another doubt; inactive = no such curve, though single readings can be large; an effect the other way counts as inactive or inconclusive.
# What was measured:
# [1] = molecular target: Rap guanine nucleotide exchange factor 3 (Homo sapiens) (UniProt O95398); assay: Confirmatory qHTS for antagonist of cAMP-regulated guanine nucleotide exchange factor 3 (EPAC1) (AID 1645880); settings: EPAC1 Rap1B-BODIPY-GDP exchange, fluorescence; activity, negative = inhibition: at 115 µM (top of the series); also: nearly all actives have a fitted effect of over 55% in size; also: potency is read from the fitted curve at half-maximal effect
# Outline: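 Nucleotide exchange uses 100 nM EPAC1, 250 nM RAP1B-BODIPY-GDP and 50 uM GDP, with compounds in a concentration-titration series. After 5 min at room temperature, fluorescence (480 nm ex/540 nm em) is read every 5 min for 30 min. Data are normalized to control ATA and DMSO.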
# [2] = molecular target: Rap guanine nucleotide exchange factor 3 (Homo sapiens) (UniProt O95398); assay: Confirmatory qHTS for agonist of cAMP-regulated guanine nucleotide exchange factor 3 (EPAC1) (AID 1645881); also: nearly all actives have a fitted effect of over 75% in size; also: potency is read from the fitted curve at half-maximal effect;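 as to activation: EPAC1 catalysed release of BODIPY-GDP from Rap1B seen as fluorescence loss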
# [3] = molecular target: Rap guanine nucleotide exchange factor 4 (Homo sapiens) (UniProt Q8WZA2); assay: Confirmatory qHTS for agonist of cAMP-regulated guanine nucleotide exchange factor 4 (EPAC2) (AID 1645884);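 also: nucleotide exchange releases bodipy-GDP from Rap1 and this lowers its fluorescence; nearly all actives have a fitted effect of over 65% in size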; also: potency is read from the fitted curve at half-maximal effect
# [4] = molecular target: Rap guanine nucleotide exchange factor 3 (Homo sapiens) (UniProt O95398); assay: Counterscreen qHTS for antagonist of cAMP-regulated guanine nucleotide exchange factor 3 (EPAC1) (AID 1645888);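 also: fluorescence loss as bound BODIPY-GDP is released from Rap1B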
# Outline: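 Measured: fluorescence of BODIPY-GDP bound to Rap1B, which falls as exchange proceeds. Conditions include 50 uM competing GDP, 5 and 30 min reads, and a later cAMP challenge for antagonist detection.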
# Rap guanine nucleotide exchange factor 4 (Homo sapiens), sequence (Q8WZA2 whole entry, looked up): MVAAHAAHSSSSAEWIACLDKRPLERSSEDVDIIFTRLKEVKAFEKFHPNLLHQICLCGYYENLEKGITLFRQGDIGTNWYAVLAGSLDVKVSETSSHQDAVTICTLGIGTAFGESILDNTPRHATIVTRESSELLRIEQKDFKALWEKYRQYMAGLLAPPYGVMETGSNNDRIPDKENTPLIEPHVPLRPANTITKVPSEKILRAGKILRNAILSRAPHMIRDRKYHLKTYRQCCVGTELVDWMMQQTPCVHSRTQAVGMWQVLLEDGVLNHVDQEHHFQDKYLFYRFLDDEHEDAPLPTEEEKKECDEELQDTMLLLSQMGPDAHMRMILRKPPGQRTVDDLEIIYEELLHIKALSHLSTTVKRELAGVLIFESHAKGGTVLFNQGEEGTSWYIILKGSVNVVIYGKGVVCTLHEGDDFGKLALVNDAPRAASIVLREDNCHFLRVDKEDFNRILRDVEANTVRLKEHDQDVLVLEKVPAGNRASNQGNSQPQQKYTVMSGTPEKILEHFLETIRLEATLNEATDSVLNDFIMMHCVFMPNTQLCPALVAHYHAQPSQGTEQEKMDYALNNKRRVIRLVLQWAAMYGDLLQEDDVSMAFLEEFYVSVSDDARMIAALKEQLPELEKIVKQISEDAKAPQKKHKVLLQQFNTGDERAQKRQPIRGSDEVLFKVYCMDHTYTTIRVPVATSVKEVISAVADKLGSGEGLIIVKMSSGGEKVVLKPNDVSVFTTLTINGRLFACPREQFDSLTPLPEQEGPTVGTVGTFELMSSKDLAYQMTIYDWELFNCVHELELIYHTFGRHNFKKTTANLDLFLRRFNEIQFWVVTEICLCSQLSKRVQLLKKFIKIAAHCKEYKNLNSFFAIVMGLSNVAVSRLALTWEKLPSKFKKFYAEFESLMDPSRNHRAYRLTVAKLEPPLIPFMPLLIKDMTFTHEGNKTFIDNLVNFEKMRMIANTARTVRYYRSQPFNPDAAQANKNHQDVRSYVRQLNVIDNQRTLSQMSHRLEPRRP
# Rap guanine nucleotide exchange factor 3 (Homo sapiens), sequence (O95398 whole entry, looked up): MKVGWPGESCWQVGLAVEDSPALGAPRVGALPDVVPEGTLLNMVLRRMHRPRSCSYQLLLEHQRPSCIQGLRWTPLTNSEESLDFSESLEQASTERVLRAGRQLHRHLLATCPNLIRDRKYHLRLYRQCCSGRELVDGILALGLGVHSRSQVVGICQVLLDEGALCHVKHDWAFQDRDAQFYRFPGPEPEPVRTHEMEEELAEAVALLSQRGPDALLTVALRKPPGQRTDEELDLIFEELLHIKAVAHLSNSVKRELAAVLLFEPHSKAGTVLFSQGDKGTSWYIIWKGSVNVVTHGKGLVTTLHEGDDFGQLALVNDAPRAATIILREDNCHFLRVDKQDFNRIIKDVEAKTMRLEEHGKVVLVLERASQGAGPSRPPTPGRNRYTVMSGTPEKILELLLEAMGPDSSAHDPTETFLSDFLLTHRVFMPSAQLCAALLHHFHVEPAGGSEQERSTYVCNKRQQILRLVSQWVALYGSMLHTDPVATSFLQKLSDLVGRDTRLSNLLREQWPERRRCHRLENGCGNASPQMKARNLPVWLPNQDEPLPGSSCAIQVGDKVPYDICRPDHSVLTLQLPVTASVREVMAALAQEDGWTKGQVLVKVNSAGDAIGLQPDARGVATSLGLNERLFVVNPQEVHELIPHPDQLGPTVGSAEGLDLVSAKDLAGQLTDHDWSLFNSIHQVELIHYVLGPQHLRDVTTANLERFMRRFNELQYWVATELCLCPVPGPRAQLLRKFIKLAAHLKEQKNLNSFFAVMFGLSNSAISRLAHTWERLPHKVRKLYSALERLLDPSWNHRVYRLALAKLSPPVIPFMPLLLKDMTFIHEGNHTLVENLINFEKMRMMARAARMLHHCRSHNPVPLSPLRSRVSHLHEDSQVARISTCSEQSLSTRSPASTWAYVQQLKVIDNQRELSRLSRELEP
SMILES,Potency [1],Potency [2],Potency [3],Potency [4],activation [3],"activity change, negative = inhibition [4]"
CCN(CC)c1ccc2cc(-c3nnc(-c4cccc(Cl)c4)o3)c(=O)oc2c1,inactive,44.7 µM (active),35.5 µM (active),inactive,–,–
COc1ccccc1N(CC(=O)Nc1ccc(Br)cc1F)S(=O)(=O)c1cccs1,inactive,inactive,inactive,inactive,–,–
Cc1ccc(CC#N)c(-c2c(CC#N)ccc(C)c2C)c1C,inactive,inactive,inactive,inactive,–,–
CN(Cc1ccnc2ccccc12)C(=O)C1CCC(=O)N(Cc2ccccc2F)C1 (stereo not drawn),inactive,inactive,inactive,inactive,–,–
Cc1cc(Nc2ccccc2)c2c([N+](=O)[O-])ccc(C)c2n1,inactive,inactive,inactive,inactive,–,–
O=C(Cn1cnc2c(nnn2Cc2ccccc2)c1=O)N1CCN(c2ccccc2)CC1,inactive,inactive,inactive,inactive,–,–
CCc1nc2c(OCc3ccc(C(F)(F)F)cc3)cccn2c1N(C)C(=O)c1ccc(OC)cc1,inactive,inactive,–,–,"16% [at 17.1 µM, percent relative to cAMP agonist control]",-20.8% [at 30.8 µM]
Cc1ccc2oc(=O)c(/C=C(\O)c3ccco3)nc2c1,inactive,89.1 µM (active),100 µM (active),inactive,–,–
CC(=O)N1CCc2c(sc(NC(=O)CS(=O)(=O)c3ccc(F)cc3)c2C(N)=O)C1,inactive,inactive,inactive,inactive,–,–
COc1ccc(OC)c(C(=O)c2ccc(Cl)cc2)c1,inactive,inactive,–,–,"8.77% [at 17.1 µM, percent relative to cAMP agonist control]",5.43% [at 30.8 µM]
COc1cc(/C=C2\SC(=S)N(NC(=O)c3ccc(O)cc3)C2=O)ccc1O,75.7 µM (active),inactive,inactive,inactive,–,–
O=S(=O)(O)c1ccc2c(c1)C(C(Cl)(Cl)Cl)OC(C(Cl)(Cl)Cl)O2 (stereo not drawn),31.6 µM (active),inactive,–,–,"2.99% [at 17.1 µM, percent relative to cAMP agonist control]",-10.8% [at 30.8 µM]
O=C1/C(=C\c2ccc(Br)cc2)SC(=S)N1NS(=O)(=O)c1ccccc1,11.2 µM (active),inactive,–,–,"10.7% [at 17.1 µM, percent relative to cAMP agonist control]",6.09% [at 30.8 µM]
O=C(Cc1ccc(Br)cc1)N(Cc1ccccc1)c1ccccn1,inactive,inactive,inactive,inactive,–,–
Cc1cc(NC(=O)COC(=O)C(C)Oc2ccc(Cl)cc2Cl)no1 (stereo not drawn),inactive,inactive,inactive,inactive,–,–
COc1ccc2c(c1)C(CC(C)=O)N(c1ccc(-c3cccnc3)cc1)C(c1ccsc1)=C2 (stereo not drawn),inactive,inactive,inactive,inactive,–,–
COc1ccc(C(C#N)N2CCC(c3ccccc3)=N2)cc1OC (stereo not drawn),inactive,inactive,inactive,inactive,–,–
Cc1cc(C)nc(SCC(=O)c2ccc(F)c(C)c2)n1,inactive,inactive,inactive,inactive,–,–
Cc1nc2ccccc2c(=O)n1N(c1ccccc1)c1ccccc1,inactive,inactive,–,–,"-5.22% [at 17.1 µM, percent relative to cAMP agonist control]",9.75% [at 30.8 µM]

SMILES,Potency [1],Potency [2],Potency [3],Potency [4],activation [3],"activity change, negative = inhibition [4]"
O=C(CN1C(=O)c2ccccc2C1=O)Nc1cc([N+](=O)[O-])ccc1O,inactive,inactive,inactive,inactive,–,–
Cc1cc2oc(=O)c(CC(=O)O)c(C)c2c2occ(C(C)(C)C)c12,inactive,inactive,inactive,inactive,–,–
CCSc1nc(C)cc(C)c1S(=O)(=O)c1ccccc1C,inactive,inactive,–,–,"3.71% [at 17.1 µM, percent relative to cAMP agonist control]",8% [at 30.8 µM]
COc1cc(/C=C2\C(=N)N3N=C(S(C)(=O)=O)SC3=NC2=O)cc(OC)c1OCCOc1ccccc1C,67.5 µM (active),inactive,inactive,inactive,–,–
CCCCCCc1cc2cc(-c3nnc(-c4ccc(C)cc4)o3)c(=O)oc2cc1O,inactive,inactive,inactive,inactive,–,–
O=C1C(O)=CC(=C(c2ccccc2)c2ccccc2)c2ccccc21,inactive,inactive,inactive,inactive,–,–
COc1ccc(Br)cc1CNc1ccc(O)cc1,inactive,inactive,inactive,inactive,–,–
O=C(O)C1=CC[C@@H](c2ccc(Cl)cc2)N(S(=O)(=O)c2ccc(Cl)cc2)[C@H]1c1ccc(Br)cc1,75.7 µM (active),inactive,inactive,inactive,–,–
O=C(CS(=O)(=O)c1ccccc1)c1cc2ccccc2oc1=O,inactive,inactive,–,–,"8.75% [at 17.1 µM, percent relative to cAMP agonist control]",-20.4% [at 30.8 µM]
CCSc1nc(-c2ccccc2)nc2c1CCCC2,inactive,inactive,inactive,inactive,–,–
Cc1ccc(C(=O)NCCCNC(=O)c2ccc(Cl)cc2)cn1,inactive,inactive,inactive,inactive,–,–
CCSc1oc(-c2cccs2)nc1S(=O)(=O)c1ccccc1,inactive,inactive,inactive,inactive,–,–
O=C(Cc1c(Cl)cccc1Cl)Nc1ccc(S(=O)(=O)Nc2ncccn2)cc1,inactive,inactive,inactive,inactive,–,–
O=C(Nc1cccc(Cl)c1N1CCOCC1)c1cccs1,inactive,inactive,inactive,inactive,–,–
CC#C[C@@H](CC)c1ccc2ccn(C)c2c1,inactive,inactive,–,–,"5.93% [at 17.1 µM, percent relative to cAMP agonist control]",-25.8% [at 30.8 µM]
O=C(COc1ccccc1Cl)Nc1ccc(C(=O)c2ccc(C(=O)O)cc2)cc1,inactive,inactive,inactive,inactive,–,–
O=[N+]([O-])c1ccccc1O[C@@H]1O[C@H](CO)[C@H](O)[C@H](O)[C@H]1O,inactive,inactive,inactive,inactive,–,–
Nc1ccc(Oc2ncccn2)cc1,inactive,inactive,inactive,inactive,–,–
